{"source": "PubChem BioAssay (NCI)", "note": "About 83,000 compounds went through this panel and 20% of them were active in at least one assay; those are over-represented in the sample as a whole.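 Interpretation: 100, growth as untreated; towards 0, rising growth inhibition; 0, no net growth; 0 to -100, cell death. Compounds scoring below 10 were considered active.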 The source made the active and inactive calls.", "data": [{"system": "OVCAR-3 ovarian", "assay": "NCI-60 one-dose screen, 48 h (100 = growth as untreated, 0 = no growth, -100 = all killed)", "settings": "10 µM unless noted", "values": [{"smiles": "OC(c1ccc(F)c(C(F)(F)F)c1)c1cnccc1NC1CCCCC1", "note": "(stereo unspecified)", "growth": "72.3% (inactive)"}, {"smiles": "CC(=O)CCC(=O)OCc1cc(=O)c(O)co1", "growth": "106% (inactive)"}, {"smiles": "O=S(=O)(Nc1ccc(-n2cnc3cc(-c4ccc(O)cc4)ccc32)cc1)c1ccccc1", "growth": "95.8% (inactive)"}, {"smiles": "O=C1Nc2cc(-c3ccc(NC(=O)c4ccccc4)cc3)ccc2/C1=C/c1ccc[nH]1", "growth": "93.9% (inactive)"}, {"smiles": "CCCOC(=O)N[C@H]1CCc2cc(OC)c(OC)c(OC)c2-c2ccc(SC)c(=O)cc21", "growth": "-42.1% (active)"}, {"smiles": "COc1ccc(C(=O)Nc2cccc(C3CCc4c(cc(OC)c(OC)c4OC)O3)c2)cc1", "note": "(stereo unspecified)", "growth": "35.3% (inactive)"}, {"smiles": "COc1cc(/C=N/O)nc(-c2ccccn2)c1", "growth": "18.2% (inactive)"}, {"smiles": "NC(=NCCCOc1ccc(F)cc1)Nc1ccc(I)cc1", "growth": "80.5% (inactive)"}, {"smiles": "Cn1c(-c2c(N)n(CCCN3CCOCC3)c3nc(C#N)c(C#N)nc23)nc2ccccc21", "growth": "65.5% (inactive)"}, {"smiles": "CCOC(=O)c1ccc2c(c1)ncn2-c1ccc(NC(=O)Nc2cccc(C)c2)cc1", "growth": "96.9% (inactive)"}, {"smiles": "COc1ccc2[nH]c(=O)c(CN3CCN(c4nccc(-c5ccc(Cl)cc5)n4)CC3)cc2c1", "growth": "100% (inactive)"}, {"smiles": "O=C(/C(=C\\c1ccc([N+](=O)[O-])cc1)S(=O)Cc1ccc(Cl)cc1)c1ccc(Cl)cc1", "note": "(stereo unspecified)", "growth": "73.7% (inactive)"}, {"smiles": "CCN(CC)CC[n+]1cc2cc(OC)c(OC)cc2c2ccc3cc4c(cc3c21)OCO4", "growth": "13.4% (inactive)"}, {"smiles": "N#CC(C#N)=Cc1cc2ccccc2nc1Oc1ccc(C(F)(F)F)cc1", "growth": "101% (inactive)"}, {"smiles": "COc1cc(/C=C\\C(=O)O)ccc1OCc1ccccc1", "growth": "104% (inactive)"}, {"smiles": "c1ccc(-c2cn3c(ccc4ccccc43)n2)cc1", "growth": "56.3% (inactive)"}, {"smiles": "O=C(Nc1ccc(Cl)cc1)c1cc(NCc2cc(O)ccc2O)ccc1O", "growth": "48.8% (inactive)"}, {"smiles": "N/C(=N\\C(N)=N\\c1nc2ccccc2s1)c1cnccn1", "growth": "3.95% (active)"}, {"smiles": "CCOC(=O)[C@@H](C)C[C@H](Cc1ccccc1)NC(=O)c1csc([C@@H](C[C@H](C(C)C)N(C)C(=O)[C@@H](NC(=O)[C@H]2C[C@H](O[Si](C)(C)C(C)(C)C)CCN2C)C(C)C)OC(C)=O)n1", "growth": "1.08% [9.25 µM] (active)"}, {"smiles": "CC(C)N1C(=O)/C(=C2\\SC(=S)N(C(C)C)C2=O)SC1=S", "growth": "98.4% (inactive)"}, {"smiles": "C#CCNC(=O)c1cccc2c1cc(C)n2-c1nc2c(c(NCc3ccccc3)n1)CCCC2", "growth": "-61.2% (active)"}, {"smiles": "COc1cc2nc(-c3ccc(Cl)cc3)cc(OCCCN3CCCCC3)c2cc1OC", "growth": "72% (inactive)"}, {"smiles": "O=C(N/N=C/c1ccc(Oc2ccccc2)cc1)c1cnn2c1NC(c1ccccc1)C2", "note": "(stereo unspecified)", "growth": "-32.6% (active)"}, {"smiles": "O=[N+]([O-])CC(c1ccccc1)c1c[nH]c2ccccc12", "note": "(stereo unspecified)", "growth": "42.4% (inactive)"}, {"smiles": "COc1ccc(CNCCN2C(=O)c3ccc4c5c(ccc(c35)C2=O)C(=O)N(CCNCc2ccc(OC)c(OC)c2OC)C4=O)c(OC)c1OC", "growth": "-42.8% (active)"}, {"smiles": "Cn1c(N2NC(=O)C(N=Nc3ccc(S(N)(=O)=O)cc3)C2=O)nc(-c2ccco2)c(C#N)c1=O", "note": "(stereo unspecified)", "growth": "72.7% (inactive)"}, {"smiles": "CCCOC(=O)N[C@H]1CCc2c(Cl)c(OC)c(OC)c(OC)c2-c2ccc(SC)c(=O)cc21", "growth": "-24.7% (active)"}, {"smiles": "C/C=C(\\C)C(=O)NC1=CC[C@@]2(C)C(=CCC3C2CC[C@@]2(C)C3CC[C@@H]2C(C)N(C)C)C1=O", "note": "(stereo partly specified)", "growth": "29.3% (inactive)"}, {"smiles": "COc1ccccc1/C(C)=N/NC(=O)CSc1nc2ccccc2c(=O)n1Cc1ccc(S(N)(=O)=O)cc1", "growth": "108% (inactive)"}, {"smiles": "COc1ccc(OC)c(-c2cc(-c3ccc(Cl)cc3)c3c(N)c(C(=O)c4ccc(Cl)cc4)sc3n2)c1", "growth": "103% (inactive)"}, {"smiles": "N#C/C(=C\\c1ccc(Cl)cc1)n1nnc2cc(F)c(F)cc21", "growth": "-0.889% (active)"}, {"smiles": "COc1cccc(C(=O)NNc2nc(Cl)nc(N3CCN(C(c4ccccc4)c4ccccc4)CC3)n2)c1", "growth": "10.5% (inactive)"}, {"smiles": "C=C1C(=O)O[C@H]2[C@H]1CC/C(CNC(=O)/C=C/c1ccccc1)=C\\CC[C@@]1(C)O[C@@H]21", "growth": "-85.1% (active)"}, {"smiles": "CCN(CC)CCOc1ccc(NC(=O)C(C(C)C)N2C(=O)/C(=C/c3ccc(Br)cc3)SC2=S)cc1", "note": "(stereo unspecified)", "growth": "94% (inactive)"}, {"smiles": "N#Cc1cccc(-c2ccc3c(c2)NC(=O)/C3=C\\c2ccc[nH]2)c1", "growth": "30.7% (inactive)"}, {"smiles": "CCCCCCCCOc1ccc(/C=N/Nc2cc(C)nc3ccc(Br)cc23)cc1", "growth": "67.1% (inactive)"}, {"smiles": "O=C(N/N=C/c1cc2ccccc2n2nnnc12)Nc1ccccc1", "growth": "111% (inactive)"}, {"smiles": "COc1cc2c(c(O)c1Br)C(=O)c1c(O)cc(C[C@H](C)O)cc1[C@H]2[C@H]1c2cc(C[C@H](C)O)cc(O)c2C(=O)c2c1cc(OC)c(Br)c2O", "growth": "-27.4% (active)"}]}, {"system": "HS 578T breast", "assay": "NCI-60 one-dose screen, 48 h (100 = growth as untreated, 0 = no growth, -100 = all killed)", "settings": "10 µM unless noted", "values": [{"smiles": "OC(c1ccc(F)c(C(F)(F)F)c1)c1cnccc1NC1CCCCC1", "note": "(stereo unspecified)", "growth": "77.3% (inactive)"}, {"smiles": "CC(=O)CCC(=O)OCc1cc(=O)c(O)co1", "growth": "103% (inactive)"}, {"smiles": "O=S(=O)(Nc1ccc(-n2cnc3cc(-c4ccc(O)cc4)ccc32)cc1)c1ccccc1", "growth": "97.3% (inactive)"}, {"smiles": "O=C1Nc2cc(-c3ccc(NC(=O)c4ccccc4)cc3)ccc2/C1=C/c1ccc[nH]1", "growth": "115% (inactive)"}, {"smiles": "CCCOC(=O)N[C@H]1CCc2cc(OC)c(OC)c(OC)c2-c2ccc(SC)c(=O)cc21", "growth": "5.68% (active)"}, {"smiles": "COc1ccc(C(=O)Nc2cccc(C3CCc4c(cc(OC)c(OC)c4OC)O3)c2)cc1", "note": "(stereo unspecified)", "growth": "38.9% (inactive)"}, {"smiles": "COc1cc(/C=N/O)nc(-c2ccccn2)c1", "growth": "65% (inactive)"}, {"smiles": "NC(=NCCCOc1ccc(F)cc1)Nc1ccc(I)cc1", "growth": "84.6% (inactive)"}, {"smiles": "Cn1c(-c2c(N)n(CCCN3CCOCC3)c3nc(C#N)c(C#N)nc23)nc2ccccc21", "growth": "94.3% (inactive)"}, {"smiles": "CCOC(=O)c1ccc2c(c1)ncn2-c1ccc(NC(=O)Nc2cccc(C)c2)cc1", "growth": "84.1% (inactive)"}, {"smiles": "COc1ccc2[nH]c(=O)c(CN3CCN(c4nccc(-c5ccc(Cl)cc5)n4)CC3)cc2c1", "growth": "72.9% (inactive)"}, {"smiles": "O=C(/C(=C\\c1ccc([N+](=O)[O-])cc1)S(=O)Cc1ccc(Cl)cc1)c1ccc(Cl)cc1", "note": "(stereo unspecified)", "growth": "85.1% (inactive)"}, {"smiles": "CCN(CC)CC[n+]1cc2cc(OC)c(OC)cc2c2ccc3cc4c(cc3c21)OCO4", "growth": "-4.12% (active)"}, {"smiles": "N#CC(C#N)=Cc1cc2ccccc2nc1Oc1ccc(C(F)(F)F)cc1", "growth": "96.9% (inactive)"}, {"smiles": "COc1cc(/C=C\\C(=O)O)ccc1OCc1ccccc1", "growth": "101% (inactive)"}, {"smiles": "c1ccc(-c2cn3c(ccc4ccccc43)n2)cc1", "growth": "67.8% (inactive)"}, {"smiles": "O=C(Nc1ccc(Cl)cc1)c1cc(NCc2cc(O)ccc2O)ccc1O", "growth": "90% (inactive)"}, {"smiles": "N/C(=N\\C(N)=N\\c1nc2ccccc2s1)c1cnccn1", "growth": "49% (inactive)"}, {"smiles": "CCOC(=O)[C@@H](C)C[C@H](Cc1ccccc1)NC(=O)c1csc([C@@H](C[C@H](C(C)C)N(C)C(=O)[C@@H](NC(=O)[C@H]2C[C@H](O[Si](C)(C)C(C)(C)C)CCN2C)C(C)C)OC(C)=O)n1", "growth": "-17.7% [9.25 µM] (active)"}, {"smiles": "CC(C)N1C(=O)/C(=C2\\SC(=S)N(C(C)C)C2=O)SC1=S", "growth": "91.4% (inactive)"}, {"smiles": "C#CCNC(=O)c1cccc2c1cc(C)n2-c1nc2c(c(NCc3ccccc3)n1)CCCC2", "growth": "8.06% (active)"}, {"smiles": "COc1cc2nc(-c3ccc(Cl)cc3)cc(OCCCN3CCCCC3)c2cc1OC", "growth": "62.1% (inactive)"}, {"smiles": "O=C(N/N=C/c1ccc(Oc2ccccc2)cc1)c1cnn2c1NC(c1ccccc1)C2", "note": "(stereo unspecified)", "growth": "32.3% (inactive)"}, {"smiles": "O=[N+]([O-])CC(c1ccccc1)c1c[nH]c2ccccc12", "note": "(stereo unspecified)", "growth": "64% (inactive)"}, {"smiles": "COc1ccc(CNCCN2C(=O)c3ccc4c5c(ccc(c35)C2=O)C(=O)N(CCNCc2ccc(OC)c(OC)c2OC)C4=O)c(OC)c1OC", "growth": "-34.6% (active)"}, {"smiles": "Cn1c(N2NC(=O)C(N=Nc3ccc(S(N)(=O)=O)cc3)C2=O)nc(-c2ccco2)c(C#N)c1=O", "note": "(stereo unspecified)", "growth": "104% (inactive)"}, {"smiles": "CCCOC(=O)N[C@H]1CCc2c(Cl)c(OC)c(OC)c(OC)c2-c2ccc(SC)c(=O)cc21", "growth": "9.75% (active)"}, {"smiles": "C/C=C(\\C)C(=O)NC1=CC[C@@]2(C)C(=CCC3C2CC[C@@]2(C)C3CC[C@@H]2C(C)N(C)C)C1=O", "note": "(stereo partly specified)", "growth": "56.8% (inactive)"}, {"smiles": "COc1ccccc1/C(C)=N/NC(=O)CSc1nc2ccccc2c(=O)n1Cc1ccc(S(N)(=O)=O)cc1", "growth": "85.4% (inactive)"}, {"smiles": "COc1ccc(OC)c(-c2cc(-c3ccc(Cl)cc3)c3c(N)c(C(=O)c4ccc(Cl)cc4)sc3n2)c1", "growth": "115% (inactive)"}, {"smiles": "N#C/C(=C\\c1ccc(Cl)cc1)n1nnc2cc(F)c(F)cc21", "growth": "13.6% (inactive)"}, {"smiles": "COc1cccc(C(=O)NNc2nc(Cl)nc(N3CCN(C(c4ccccc4)c4ccccc4)CC3)n2)c1", "growth": "91.6% (inactive)"}, {"smiles": "C=C1C(=O)O[C@H]2[C@H]1CC/C(CNC(=O)/C=C/c1ccccc1)=C\\CC[C@@]1(C)O[C@@H]21", "growth": "28.6% (inactive)"}, {"smiles": "CCN(CC)CCOc1ccc(NC(=O)C(C(C)C)N2C(=O)/C(=C/c3ccc(Br)cc3)SC2=S)cc1", "note": "(stereo unspecified)", "growth": "84.2% (inactive)"}, {"smiles": "N#Cc1cccc(-c2ccc3c(c2)NC(=O)/C3=C\\c2ccc[nH]2)c1", "growth": "92.1% (inactive)"}, {"smiles": "CCCCCCCCOc1ccc(/C=N/Nc2cc(C)nc3ccc(Br)cc23)cc1", "growth": "64.1% (inactive)"}, {"smiles": "O=C(N/N=C/c1cc2ccccc2n2nnnc12)Nc1ccccc1", "growth": "109% (inactive)"}, {"smiles": "COc1cc2c(c(O)c1Br)C(=O)c1c(O)cc(C[C@H](C)O)cc1[C@H]2[C@H]1c2cc(C[C@H](C)O)cc(O)c2C(=O)c2c1cc(OC)c(Br)c2O", "growth": "9.13% (active)"}]}]}
